Data from PubChem BioAssay (Tox21).
Active and inactive are the calls of the source. Entries that show only a call come without a potency. The call rests on the fitted dose curve; in most records, active means well fitted cell-killing curve with a large enough effect in the repeat runs; inconclusive means weak or mixed curves, or effect the other way; inactive means flat fitted curve, though single readings scatter.
Potency means the concentration at half of the fitted maximal effect.

Test: qHTS assay to identify small molecule HDAC inhibitors - cell viability counter screen (AID 1259365); further: nearly all actives have a fitted effect of over 50% in size
Settings: HCT-116 viability, CellTiter-Glo ATP luminescence, 2 h; series mostly up to 92.4 µM
Source text: U.S. Tox21 Program National Center for Advancing Translational Sciences [NCATS] NIH Chemical Genomics Center [NCGC] U.S. Environmental Protection Agency [EPA] National Institutes of Environmental Health Sciences [NIEHS] National Toxicology Program [NTP] U.S. Food and Drug Administration [FDA] Tox21 Assay Overview: Histone deacetylases (HDACs) are a group of epigenetic enzymes that regulate gene expression by histone deacetylation. HDACs are capable of introducing epigenetic modifications and such aberrations contribute to the onset and progression of several human diseases, thus making HDACs a popular therapeutic target. For identifying endogenous class I/II HDAC inhibitors a homogenous, luminogenic HDAC I/II cell based assay was used to measure the relative activity of class I and II HDACs from cells. Wild type HCT-116 cells were used to screen Tox21 compound libraries for identifying class I/II HDAC inhibitors.
Tox21 Assay Protocol Summary: HCT-116 cells were dispensed at 1,500 per well in 5uL of culture medium into white solid bottom 1536-well plates (Greiner Bio-One, Monroe, NC) using a Multidrop Combi (Thermo Scientific, Waltham, MA) dispenser. The assay plates were incubated at 37 C and 5% CO2 for an overnight, and then 23nL of compounds dissolved in DMSO and positive control were transferred using a Pintool station (Wako, San Diego, CA). The assay plates were incubated at 37C and 5% CO2 for 2hr. After compound treatment, 4uL of CellTiter-Glo reagent (Promega Corporation, Madison, WI) was added to each well of the assay plates using Flying Reagent Dispenser (FRD, Aurora Discovery, San Diego, CA) and incubated the assay plates at room temperature for 30min. The luminescence signal was quantified using a ViewLux plate reader (Perkin Elmer, Shelton, CT).
In the case of `Oc1ccc(N=Nc2ccccc2)cc1`, the Potency is reported as “inactive”. For `CCCCCCCC[N+](CCCCCCCC)(CCCCCCCC)CCCCCCCC`, the Potency was 61 µM (active). For `COc1cc(-c2ccc(N=C=O)c(OC)c2)ccc1N=C=O`, the Potency was “inactive”. In the case of `Cc1ccc(O)c2ncccc12`, the Potency is reported as “inactive”. With `CCc1cc(Cc2cc(CC)cc(C(C)(C)C)c2O)c(O)c(C(C)(C)C)c1` the Potency was “inactive”. In the case of `Cc1[nH]nc2c1N=C(c1ccccc1Cl)c1cc([N+](=O)[O-])ccc1N2`, the Potency is reported as “inactive”. For `Cc1cc(O)c(C(C)(C)C)cc1Sc1cc(C(C)(C)C)c(O)cc1C`, the Potency was 61 µM (active). With `Cc1cc(N)c(S(=O)(=O)O)cc1Cl` the Potency was “inactive”. In the case of `CCCCCCCCOC(=O)c1ccc(O)cc1`, the Potency is reported as “inactive”. With `CCN1/C(=C/C=C/c2sc3ccccc3[n+]2CC)Sc2ccccc21` the activity change, negative = cytotoxicity was -13.9% [at 19 µM] (inactive). With `CC[C@H]1O[C@]2(CC[C@@H]1C)C[C@@H]1C[C@@H](C/C=C(\C)C[C@@H](C)/C=C/C=C3\CO[C@@H]4[C@H](O)C(C)=C[C@@H](C(=O)O1)[C@]34O)O2` the Potency was “inactive”. In the case of `O=C(c1ccc(O)cc1O)c1ccc(O)cc1O`, the Potency is reported as “inactive”. For `C[C@H](CCC(=O)O)[C@H]1CC[C@H]2[C@@H]3CC[C@@H]4C[C@H](O)CC[C@]4(C)[C@H]3CC[C@]12C`, the Potency was “inactive”. For `CCCCCCCCS(=O)C(C)Cc1ccc2c(c1)OCO2` (stereo not given), the Potency was “inactive”. With `Cc1cccc(N(C)C(=S)Oc2ccc3c(c2)C2CCC3C2)c1` (stereo not given) the Potency was “inactive”. With `CCCCCCCCCCn1cc[n+](CCCCCCCCCC)c1C` the Potency was 61.2 µM (active). For `CCCCCCCC/C=C/CCCCCCCC1=NCCN1CCO`, the Potency was “inactive”. In the case of `CCCN(CCC)C(=O)C(CCC(=O)OCCCN1CCN(CCOC(=O)Cc2c(C)n(C(=O)c3ccc(Cl)cc3)c3ccc(OC)cc23)CC1)NC(=O)c1ccccc1` (stereo not given), the Potency is reported as “inactive”. In the case of `O=S1(=O)CC(Cl)(Cl)C(Cl)(Cl)C1`, the Potency is reported as 48.6 µM (active). For `OCCN1CCN(CC/C=C2/c3ccccc3Sc3ccc(C(F)(F)F)cc32)CC1`, the Potency was “inactive”. With `COc1cc(/C=C/C(=O)O[C@H]2CC[C@]34C[C@]35CC[C@]3(C)[C@@H]([C@H](C)CCC=C(C)C)CC[C@@]3(C)[C@@H]5CC[C@H]4C2(C)C)ccc1O` the Potency was “inactive”. For `NC(=O)C1(N2CCCCC2)CCN(CCCN2c3ccccc3CCc3ccc(Cl)cc32)CC1`, the Potency was “inactive”. With `Cc1cc(=O)oc2cc(N(C)C)ccc12` the Potency was “inactive”. For `CN(C)CCCOC1(Cc2ccccc2)CCCCCC1`, the Potency was “inactive”. For `CCCCC(CC)COC(=O)c1ccccc1C(=O)O` (stereo not given), the Potency was “inactive”. With `CC(C)(C)C(=O)OCOC(=O)C1N2C(=O)CC2S(=O)(=O)C1(C)C` (stereo not given) the Potency was “inactive”. In the case of `CC[C@@]1(O)C(=O)OCc2c1cc1n(c2=O)Cc2c-1nc1ccccc1c2/C=N/OC(C)(C)C`, the Potency is reported as “inactive”. In the case of `C=C(C)C(=O)OCC(O)COc1ccc(C(C)(C)c2ccc(OCC(O)COC(=O)C(=C)C)cc2)cc1` (stereo not given), the Potency is reported as “inactive”. For `Clc1ccc2cc3ccccc3cc2c1`, the Potency was “inactive”. For `Cc1ccc2oc(CN(Cc3ccccc3)C(=O)Nc3c(F)cc(F)cc3F)c(-c3ccc(Cl)cc3)c2c1`, the Potency was “inactive”. For `[O-][n+]1ccccc1SSc1cccc[n+]1[O-]`, the activity change, negative = cytotoxicity was 12.3% [at 19 µM] (inactive). With `O=C1CCCCCN1SSN1CCCCCC1=O` the Potency was “inactive”. For `C/C(=C(/OCCOc1ccc(Cl)cc1)c1ccc(Cl)cc1Cl)n1ccnc1`, the Potency was “inactive”. With `Oc1ccc2c(c1)-c1ccccc1C2` the Potency was “inactive”. In the case of `Cc1cc(CCN2CCN(c3nsc4ccccc34)CC2)cc2c1NC(=O)CC2(C)C`, the Potency is reported as “inactive”. With `Cn1cc(C(=O)[C@@H]2CCc3nc[nH]c3C2)c2ccccc21` the Potency was “inactive”. With `O=C(N/N=C/c1ccccc1O)c1ccncc1` the Potency was “inactive”. For `COc1cccc(N)c1`, the Potency was “inactive”. For `CCCCCCCCOc1ccccc1C(=O)Nc1ccc(C(=O)OCC[N+](C)(CC)CC)cc1`, the Potency was “inactive”. With `Clc1ccc(C(Cn2ccnc2)OCc2ccc(Sc3ccccc3)cc2)c(Cl)c1` (stereo not given) the Potency was “inactive”.
